# Source: the supplement of paper PMC4466140
# Target: ScBbc1
# Assay: SPOT peptide array binding signal intensity (averaged, normalized) (arbitrary units (background-subtracted, floor 0; scale differs between SH3 domains)); higher = stronger binding of the SH3 domain to the peptide
# Method in brief: (§1)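 Detection of bound protein relied on anti-GST antibody, an HRP anti-mouse secondary and luminol, with imaging and quantification in Genespotter. The bound protein was GST-fused SH3 domains from four yeast species, incubated at 10 μg/ml overnight at 4°C in TBS-based blocking buffer on cellulose membranes carrying synthetic 15-mer peptides with cysteines replaced by serines. Binding signal is normalized, background-subtracted spot intensity averaged over replicates, in arbitrary units that differ between domains.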
row,Binder,SPOT peptide array binding signal intensity
1,RPVPRRPSQPLNTLS,514

# Target: ScBem1-D1
# Assay: as above
# Method in brief: as §1
row,Binder,SPOT peptide array binding signal intensity
1,RPVPRRPSQPLNTLS,6.5

# Target: ScBzz1-D1
# Assay: as above
# Method in brief: as §1
row,Binder,SPOT peptide array binding signal intensity
1,RPVPRRPSQPLNTLS,43.2

# Target: ScBzz1-D2
# Assay: as above
# Method in brief: as §1
row,Binder,SPOT peptide array binding signal intensity
1,RPVPRRPSQPLNTLS,25.8

# Target: ScCyk3
# Assay: as above
# Method in brief: as §1
row,Binder,SPOT peptide array binding signal intensity
1,RPVPRRPSQPLNTLS,22

# Target: ScFus1
# Assay: as above
# Method in brief: as §1
row,Binder,SPOT peptide array binding signal intensity
1,RPVPRRPSQPLNTLS,≤ 0

# Target: ScHof1
# Assay: as above
# Method in brief: as §1
row,Binder,SPOT peptide array binding signal intensity
1,RPVPRRPSQPLNTLS,0.5

# Target: ScHse1
# Assay: as above
# Method in brief: as §1
row,Binder,SPOT peptide array binding signal intensity
1,RPVPRRPSQPLNTLS,389

# Target: ScLsb1
# Assay: as above
# Method in brief: as §1
row,Binder,SPOT peptide array binding signal intensity
1,RPVPRRPSQPLNTLS,258

# Target: ScLsb2
# Assay: as above
# Method in brief: as §1
row,Binder,SPOT peptide array binding signal intensity
1,RPVPRRPSQPLNTLS,56

# Target: ScLsb3
# Assay: as above
# Method in brief: as §1
row,Binder,SPOT peptide array binding signal intensity
1,RPVPRRPSQPLNTLS,5960

# Target: ScLsb4
# Assay: as above
# Method in brief: as §1
row,Binder,SPOT peptide array binding signal intensity
1,RPVPRRPSQPLNTLS,1750

# Target: ScMyo3
# Assay: as above
# Method in brief: as §1
row,Binder,SPOT peptide array binding signal intensity
1,RPVPRRPSQPLNTLS,2

# Target: ScMyo5
# Assay: as above
# Method in brief: as §1
row,Binder,SPOT peptide array binding signal intensity
1,RPVPRRPSQPLNTLS,1.25

# Target: ScNbp2
# Assay: as above
# Method in brief: as §1
row,Binder,SPOT peptide array binding signal intensity
1,RPVPRRPSQPLNTLS,3100

# Target: ScPex13
# Assay: as above
# Method in brief: as §1
row,Binder,SPOT peptide array binding signal intensity
1,RPVPRRPSQPLNTLS,1420

# Target: ScRvs167
# Assay: as above
# Method in brief: as §1
row,Binder,SPOT peptide array binding signal intensity
1,RPVPRRPSQPLNTLS,2300

# Target: ScSho1
# Assay: as above
# Method in brief: as §1
row,Binder,SPOT peptide array binding signal intensity
1,RPVPRRPSQPLNTLS,163

# Target: ScSla1-D1-D2
# Assay: as above
# Method in brief: as §1
row,Binder,SPOT peptide array binding signal intensity
1,RPVPRRPSQPLNTLS,1000

# Target: ScSla1-D3
# Assay: as above
# Method in brief: as §1
row,Binder,SPOT peptide array binding signal intensity
1,RPVPRRPSQPLNTLS,18

# Target: SpAbp1-D1
# Assay: as above
# Method in brief: as §1
row,Binder,SPOT peptide array binding signal intensity
1,RPVPRRPSQPLNTLS,147

# Target: SpBbc1
# Assay: as above
# Method in brief: as §1
row,Binder,SPOT peptide array binding signal intensity
1,RPVPRRPSQPLNTLS,380

# Target: SpBzz1-D1
# Assay: as above
# Method in brief: as §1
row,Binder,SPOT peptide array binding signal intensity
1,RPVPRRPSQPLNTLS,466

# Target: SpBzz1-D2
# Assay: as above
# Method in brief: as §1
row,Binder,SPOT peptide array binding signal intensity
1,RPVPRRPSQPLNTLS,1.5

# Target: SpCyk3
# Assay: as above
# Method in brief: as §1
row,Binder,SPOT peptide array binding signal intensity
1,RPVPRRPSQPLNTLS,6.75

# Target: SpHof1
# Assay: as above
# Method in brief: as §1
row,Binder,SPOT peptide array binding signal intensity
1,RPVPRRPSQPLNTLS,297

# Target: SpHof1-2
# Assay: as above
# Method in brief: as §1
row,Binder,SPOT peptide array binding signal intensity
1,RPVPRRPSQPLNTLS,441

# Target: SpHof1-3
# Assay: as above
# Method in brief: as §1
row,Binder,SPOT peptide array binding signal intensity
1,RPVPRRPSQPLNTLS,278

# Target: SpHse1
# Assay: as above
# Method in brief: as §1
row,Binder,SPOT peptide array binding signal intensity
1,RPVPRRPSQPLNTLS,297

# Target: SpLsb1
# Assay: as above
# Method in brief: as §1
row,Binder,SPOT peptide array binding signal intensity
1,RPVPRRPSQPLNTLS,350

# Target: SpLsb4
# Assay: as above
# Method in brief: as §1
row,Binder,SPOT peptide array binding signal intensity
1,RPVPRRPSQPLNTLS,5510

# Target: SpMyo1
# Assay: as above
# Method in brief: as §1
row,Binder,SPOT peptide array binding signal intensity
1,RPVPRRPSQPLNTLS,37.8

# Target: SpNbp2
# Assay: as above
# Method in brief: as §1
row,Binder,SPOT peptide array binding signal intensity
1,RPVPRRPSQPLNTLS,81.5

# Target: SpPex13
# Assay: as above
# Method in brief: as §1
row,Binder,SPOT peptide array binding signal intensity
1,RPVPRRPSQPLNTLS,4.25

# Target: SpRvs167
# Assay: as above
# Method in brief: as §1
row,Binder,SPOT peptide array binding signal intensity
1,RPVPRRPSQPLNTLS,3150

# Target: SpSla1-D1-D2
# Assay: as above
# Method in brief: as §1
row,Binder,SPOT peptide array binding signal intensity
1,RPVPRRPSQPLNTLS,13

# Target: SpSla1-D3
# Assay: as above
# Method in brief: as §1
row,Binder,SPOT peptide array binding signal intensity
1,RPVPRRPSQPLNTLS,2
